The results in this text go back to PubChem BioAssay (NCATS).

Results filed as inconclusive are left out. The source made the active and inactive calls. The call rests on the fitted dose curve; in most records, active means well fitted curve in the direction sought with a large enough effect; inconclusive means small, poorly fitted or top-dose-only effect, or another doubt; inactive means no such curve, though single readings can be large; an effect the other way counts as inactive or inconclusive.

Assay [1] can be described thus: qHTS of pediatric cancer cell lines to identify multiple opportunities for drug repurposing: Primary screen for NB1643 cells (AID 1347099). Further: nearly all actives have a fitted effect of over 50% in size. In a few lines: (§1)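 Quantitative HTS format: each compound titrated (MIPE 11 points from 0.78 nM, NPC 8 points from 0.59 nM) onto cells plated 5 hours earlier. After 48 h at 37 degrees C, CellTiter-Glo luminescence was recorded.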
On the technique in general: In qHTS, concentration-response curves come from the screen itself.

Assay [2] is described as follows: qHTS of pediatric cancer cell lines to identify multiple opportunities for drug repurposing: Primary screen for LAN-5 cells (AID 1347100). The method, boiled down: (§2)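 Cells (500-1,000/well) in growth media were settled 5 h at 37 degrees C, then given compounds for 48 h. Viability was read as CellTiter-Glo luminescence. Primary runs used MIPE at 11 points (0.78 nM-46 µM) and NPC at 8 points (0.59 nM-46 µM); follow-ups used 11 points.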

Assay [3] in a line: qHTS of pediatric cancer cell lines to identify multiple opportunities for drug repurposing: Primary screen for BT-12 cells (AID 1347101). Further: nearly all actives have a fitted effect of over 25% in size. In a few lines: (§3)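 Cells (500-1,000/well) rested 5 h, then received compounds for 48 h; metabolically active cells were measured by CellTiter-Glo luminescence. Final concentrations spanned up to 46 µM (MIPE, 11-point) or 0.59 nM-46 µM (NPC, 8-point) in primary screens, 11-point in follow-ups.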

The nature of assay [4]: qHTS of pediatric cancer cell lines to identify multiple opportunities for drug repurposing: Primary screen for RD cells (AID 1347104). Further: nearly all actives have a fitted effect of over 55% in size. In a few lines: as §1
A short description of assay [5]: qHTS of pediatric cancer cell lines to identify multiple opportunities for drug repurposing: Primary screen for MG 63 (6-TG R) cells (AID 1347105). Further: nearly all actives have a fitted effect of over 50% in size. The method, boiled down: as §1
The nature of assay [6]: qHTS of pediatric cancer cell lines to identify multiple opportunities for drug repurposing: Primary screen for control Hh wild type fibroblast cells (AID 1347106). Further: nearly all actives have a fitted effect of over 55% in size. The method, boiled down:
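Viability after 48 h compound treatment at 37C, 500-1,000 cells/well, read as ATP luminescence with CellTiter-Glo. Primary screens used 11-point (MIPE, 0.78 nM-46 µM) or 8-point (NPC, 0.59 nM-46 µM) final concentrations; follow-up screens used 11-point dilutions.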

Assay [7] can be described thus: qHTS of pediatric cancer cell lines to identify multiple opportunities for drug repurposing: Primary screen for OHS-50 cells (AID 1347103). Further: nearly all actives have a fitted effect of over 40% in size. In a few lines:
as §3

Assay [8] in a line: qHTS of pediatric cancer cell lines to identify multiple opportunities for drug repurposing: Primary screen for Rh30 cells (AID 1347107). Further: nearly all actives have a fitted effect of over 75% in size. In a few lines:
as §2

Assay [9] is described as follows: qHTS of pediatric cancer cell lines to identify multiple opportunities for drug repurposing: Primary screen for Rh18 cells (AID 1347102). Further: nearly all actives have a fitted effect of over 65% in size. The method, boiled down: as §2
Assay [10] is described as follows: qHTS of pediatric cancer cell lines to identify multiple opportunities for drug repurposing: Primary screen for SK-N-SH cells (AID 1347098). Further: nearly all actives have a fitted effect of over 65% in size. The method, boiled down: as §3
Potency means the concentration at half of the fitted maximal effect.

As for `CC(=NNC(=S)N1CCC1)c1ccccn1`, the Potency in assay [1] was 0.001 µM (active); in assay [2], 0.935 µM (active); in assay [3], 0.0014 µM (active); in [4], 0.003 µM (active); in assay [5], 0.0235 µM (active); in assay [6], 0.166 µM (active).
With `CN[C@@H](C)C(=O)N[C@H]1CN(C(=O)CC(C)C)CC[C@H]2CC[C@@H](C(=O)NC(c3ccccc3)c3ccccc3)N2C1=O`, the Potency result in assay [1], in assay [6] and in assay [8] was “inactive” each time. Also, the Potency in assay [2] is 0.187 µM (active); in [3], 0.485 µM (active); in assay [7], 0.243 µM (active).
As to `COC(=O)[C@@H]1[C@H]2C[C@H]3c4[nH]c5ccccc5c4CCN3C[C@@H]2CC[C@@H]1O`, the Potency entry in assay [1], in assay [2], in [3], in assay [9], in assay [7] and in assay [4] was “inactive” throughout. The Potency result in [5], in assay [6] and in assay [8] was “inactive” each time.
Turning to `CCN(CC)CCOC(=O)c1ccc(N)cc1`, the Potency result in assay [1], in assay [2], in assay [3], in assay [9], in [4] and in assay [5] was “inactive” in each case. Besides, the Potency result in assay [6] and in assay [8] was “inactive” throughout.
In the case of `CC1(C)CCC(CN2CCN(c3ccc(C(=O)NS(=O)(=O)c4ccc(NCC5CCOCC5)c([N+](=O)[O-])c4)c(Oc4cnc5[nH]ccc5c4)c3)CC2)=C(c2ccc(Cl)cc2)C1`, the Potency is 0.0418 µM (active) in assay [1]; 1.05 µM (active) in assay [2]; 30.6 µM (active) in assay [3]; 10.5 µM (active) in [9]; 18.7 µM (active) in assay [4]; 11.8 µM (active) in [5]. In assay [6], the Potency entry is “inactive”.
In the case of `Cc1cnc(C(=O)O)c[n+]1[O-]`, the Potency entry in [1], in [2], in [3], in [9], in [7] and in [4] was “inactive” each time. For the same molecule, the Potency result in assay [5], in assay [6] and in [8] was “inactive” throughout.
As for `O=c1c(-c2ccc(O)cc2)coc2cc(OC3O[C@H](CO)[C@H](O)[C@H](O)[C@H]3O)cc(O)c12` (stereo partly specified), the Potency in assay [10] was 9.61 µM (active); in assay [4], 6.62 µM (active). Further, the Potency result in assay [7] and in [5] was “inactive” in each case.
Take `O=C1NC(=O)C(=Cc2ccc3c(c2)OC(F)(F)O3)S1`: in [10], the Potency was 12.1 µM (active). For the same molecule, the Potency entry in [9] and in assay [6] was “inactive” each time.
With `Cn1cc(C=C2C(=O)Nc3cccnc32)c2ccccc21`, the Potency result in assay [1], in assay [2], in [3], in assay [9], in assay [5] and in assay [6] was “inactive” throughout. In addition, in assay [8], the Potency entry was “inactive”.
As for `Cc1cccc(Nc2nc(-c3ccncc3)cs2)c1`, the Potency entry in assay [1], in assay [9], in assay [5], in assay [6] and in assay [8] was “inactive” each time. In addition, the Potency in assay [7] is 21.7 µM (active).
On to `COCCCCC(=NOCCN)c1ccc(C(F)(F)F)cc1`, for which the Potency result in [1], in [2], in assay [9] and in assay [6] was “inactive” each time. Besides, the Potency in assay [4] is 33.2 µM (active); in [8], 23.5 µM (active).
`O=C(NCCN1CCOCC1)c1ccc(Cl)cc1`: the Potency result in assay [2], in assay [3], in [9], in [7], in assay [4] and in [5] was “inactive” in each case. The Potency result in assay [6] and in assay [8] was “inactive” in each case.
With `CC(=O)O[C@]1(C(C)=O)CC[C@H]2[C@@H]3C=C(Cl)C4=CC(=O)[C@@H]5C[C@@H]5[C@]4(C)[C@H]3CC[C@@]21C`, the Potency result in assay [1], in assay [2], in assay [5] and in assay [6] was “inactive” throughout. The Potency in assay [3] was 12.3 µM (active).
Take `O=C1C(Cl)=C(NCCN2CCOCC2)C(=O)c2ncccc21`: the Potency in assay [2] is 8.33 µM (active); in [3] it was 3.43 µM (active); in assay [9], 2.35 µM (active); in assay [7] it was 9.68 µM (active); in assay [4], 5.9 µM (active); in [5], 18.7 µM (active). Also, the Potency is 11.8 µM (active) in [6] and 8.33 µM (active) in assay [8].
For `O=c1ccn([C@@H]2O[C@H](CO)[C@H](O)[C@H]2O)c(=O)[nH]1`, the Potency result in [2], in assay [3], in assay [9], in assay [7], in [4] and in [5] was “inactive” each time. In addition, the Potency result in assay [6] and in assay [8] was “inactive” each time.
For the molecule `C[C@]12CC[C@@H]3c4ccc(O)cc4C[C@@H](CCCCCCCCCS(=O)CCCC(F)(F)C(F)(F)F)[C@H]3[C@H]1CC[C@H]2O` (stereo partly specified), the Potency entry in assay [1], in assay [2], in [5] and in [6] was “inactive” throughout.
As for `O=c1c(O)c(-c2ccc(O)cc2)oc2cc(O)cc(O)c12`, the Potency in [1] was 11.8 µM (active); in assay [2], 6.62 µM (active). The Potency entry in assay [5] and in [6] was “inactive” in each case.
Take `O=C1NC(=O)C(=Cc2ccc(-c3ccc(F)cc3)o2)S1`: the Potency in [1] was 18.7 µM (active). In addition, the Potency entry in [2] and in assay [9] was “inactive” each time.
For `N#CC(=C(N)Sc1ccccc1N)C(C#N)=C(N)Sc1ccccc1N`, the Potency in [1] is 20.9 µM (active); in assay [3] it was 13.7 µM (active); in [7], 27.3 µM (active); in assay [4], 5.26 µM (active). In addition, the Potency result in [6] was “inactive”.
Take `COc1cc2ncnc(-n3nc(-c4ccccn4)nc3N)c2cc1OC`: in [1], the Potency is 4.69 µM (active). In addition, the Potency result in assay [5] is “inactive”.
For `Cc1cc(OCCCc2c(C(=O)O)n(Cc3cccnc3)c3c(-c4c(COc5ccc(N6CCN([S+](C)(=O)[O-])CC6)cc5)nn(C)c4C)cccc23)cc(C)c1Cl`, the Potency was 23.5 µM (active) in [1], 29.6 µM (active) in assay [4] and 29.6 µM (active) in assay [5]. Besides, the Potency entry in [6] was “inactive”.
For `NC(=O)[C@@H](CCC(F)(F)F)N(Cc1ccc(-c2ncon2)cc1F)S(=O)(=O)c1ccc(Cl)cc1`, in assay [1], the Potency was 23.5 µM (active). Besides, the Potency result in assay [2], in [9] and in assay [6] was “inactive” throughout.
`Nc1ncnc2c1ncn2[C@@H]1O[C@H](CO)C[C@@H]1O`: the Potency result in assay [2], in assay [3], in assay [9] and in assay [4] was “inactive” each time. For the same molecule, the Potency in [7] is 24.3 µM (active).
